These results are taken from PubChem BioAssay (NCI).

Common to all, as to assay: NCI-60 one-dose screen, 48 h (100 = growth as untreated, 0 = no growth, -100 = all killed)
Common to all, as to conditions: 10 µM unless noted

Assay [1] relates to SK-MEL-2 melanoma.
The subject of assay [2] is SN12C renal.
For assay [3], the system named is UO-31 renal.
Assay [4] deals with TK-10 renal.
The test system of assay [5] is ACHN renal.
The subject of assay [6] is CAKI-1 renal.
The subject of assay [7] is A498 renal.
In assay [8] the test system is CCRF-CEM leukemia.
In assay [9] the test system is MOLT-4 leukemia.
Assay [10] deals with SR leukemia.
Assay [11] relates to RPMI-8226 leukemia.
The test system of assay [12] is OVCAR-8 ovarian.
Assay [13] has as its system OVCAR-5 ovarian.
In assay [14] the test system is OVCAR-4 ovarian.
Assay [15] has as its system SK-OV-3 ovarian.
For assay [16], the system named is IGROV1 ovarian.
Assay [17] has as its system OVCAR-3 ovarian.
For assay [18], the system named is HS 578T breast.
Assay [19] relates to EKVX NSCLC.
Assay [20] has as its system NCI/ADR-RES ovarian.

This is part of a sample that, as a whole, favours compounds with a hit. Of some 83,000 tested, about 20% had one in any assay.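 48-hour exposure, single concentration, 96-well plates; percent growth endpoint where 0 means no net growth. Active: below 10.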 A number with no mark means an inactive call. Active and inactive are the calls of the source.

`COc1cc(OC)c(/C=C/c2cc[n+](C)c3ccccc23)c(OC)c1`: the growth was -8.65% (active) in assay [1]; 10.7% in assay [2]; 61% in [3]; 53.4% in assay [4]; 71.8% in assay [5]; 67.1% in [6]. In addition, the growth is 9.92% (active) in assay [7]; 7.13% (active) in assay [8]; 3.59% (active) in assay [9]; -16.8% (active) in assay [10]; -2.59% (active) in [11]; -8.8% (active) in assay [12]. For the same molecule, the growth is 49.4% in assay [13]; 13.6% in assay [14]; -10.8% (active) in [15]; 6.79% (active) in assay [16]; -26.6% (active) in assay [17]; 18.8% in [18].

In the case of `CCCCCCCCCCCCCCCC[N+]1(CC)CCCC1`, the growth is -59.2% (active) in assay [1]; -16.7% (active) in assay [2]; 38.3% in [3]; -59.1% (active) in [4]; 9.99% (active) in assay [5]; -41.8% (active) in assay [6]. Further, the growth is -9.64% (active) in [7]; -67% (active) in assay [8]; -67.3% (active) in assay [9]; -39.9% (active) in [10]; -54.7% (active) in assay [11]; -42.5% (active) in [12]. For the same molecule, the growth in [13] was 0.586% (active); in [14] it was -4.99% (active); in assay [15] it was -25.1% (active); in [16] it was -76% (active); in [17], -52.5% (active); in assay [18] it was -8.22% (active).

On to `COc1ccc2nc(NC(=O)c3cccnc3Nc3cc(OC)c(OC)c(OC)c3)sc2c1`, for which the growth in assay [1] was 48%; in assay [19], 36.3%; in [2] it was 18.5%; in assay [5], 58%; in assay [6], 5.14% (active); in assay [7] it was -64.4% (active). Further, the growth in [8] is 48.6%; in [9] it was 56.7%; in assay [10] it was -12.6% (active); in assay [11], -1.38% (active); in [12] it was -10.3% (active); in [14] it was -65.5% (active). Besides, the growth in assay [15] was -40.4% (active); in assay [16] it was 68.6%; in assay [17], -62.5% (active); in [18], 44.5%; in [20], 4.41% (active).

In the case of `CCN(CC)Cc1cc(Nc2c3ccc(Cl)cc3nc3c(C)cccc23)ccc1O`, the growth in [1] was -73.2% (active); in assay [19] it was -40.4% (active); in assay [3], -96.8% (active); in assay [4], -60.5% (active); in assay [6], -41.1% (active); in [7], -48% (active). For the same molecule, the growth in assay [8] is 4.19% (active); in assay [9], -3.97% (active); in [10] it was -18.9% (active); in assay [11], -14.6% (active); in [12], -42.6% (active); in assay [14] it was -96% (active). The growth in [15] was -10.3% (active); in [16], -49.3% (active); in assay [17], -71.6% (active); in assay [18], -24.4% (active); in assay [20], -49.8% (active).

`CCN(CC)CC(C)(C)C(=O)/C=C/c1ccccc1`: the growth in assay [1] was 99.9%; in [19], 26.7%; in assay [2], 41.1%; in assay [4], 91.5%; in assay [5], 43.1%; in assay [6], 49.7%. Moreover, the growth in assay [7] is 68.4%; in assay [8] it was 9.36% (active); in assay [9], 19.1%; in assay [11] it was 39.4%; in assay [12] it was 76.6%; in assay [14], 63.3%. Besides, the growth is 74.8% in assay [15]; 74.1% in [16]; 37.7% in assay [17]; 75.5% in [18]; 46.8% in assay [20].

For `C#Cc1nc2ccccc2c(=O)[nH]1`, the growth in assay [1] is -21.9% (active); in assay [2], -41.3% (active); in assay [3], -72% (active); in assay [4], -42.3% (active); in assay [5], -69.2% (active); in [6] it was -86.4% (active). Also, the growth in assay [7] was -61.5% (active); in assay [8] it was -17% (active); in [9], -21.4% (active); in assay [10], 2.53% (active); in assay [11], -22.2% (active); in assay [12], -31.3% (active). For the same molecule, the growth was -44.7% (active) in [13]; -74.4% (active) in assay [14]; 49.6% in assay [15]; -66.2% (active) in assay [16]; -82.3% (active) in assay [17]; -4.79% (active) in assay [18]. Also, in [20], the growth is -2.94% (active).

On to `CN1Cc2c(cc(CN3CCCCC3)n2C)C(c2ccc(Br)cc2)C1` (centres undefined), for which the growth in assay [1] was 114%; in [19] it was 77.2%; in assay [2], 84.8%; in assay [4], 92.3%; in assay [5] it was 98.1%; in assay [6], 83.7%. Also, the growth is 98.1% in assay [7]; 88.2% in assay [8]; 92.5% in [9]; 81.4% in [11]; 96.9% in assay [12]; 96.1% in assay [13]. For the same molecule, the growth in assay [14] was 86.6%; in [15], 93.7%; in [16] it was 96.3%; in [17], 95.4%; in assay [18], 76.3%; in [20], 88.1%.

Take `COc1cccc2c1C(=O)c1c(O)c3c(c(O)c1C2=O)C[C@@](O)(/C(C)=N/NC(=O)c1ccc(Cl)cc1)C[C@@H]3OC1CC(N)C(O)C(C)O1` (some centres undefined): the growth is -81.1% (active) in assay [1]; 5.79% (active) in assay [2]; -40.4% (active) in assay [3]; -23.2% (active) in assay [4]; -36.3% (active) in [5]; -53.2% (active) in assay [6]. Besides, the growth in [7] is -88.4% (active); in assay [8] it was -10.8% (active); in assay [9], -31.3% (active); in assay [10], -34.1% (active); in assay [11], -28.7% (active); in [12], -49.9% (active). In addition, the growth in assay [13] is 13.9%; in assay [14], -9.91% (active); in assay [15] it was 5.07% (active); in assay [16] it was -21.8% (active); in assay [17] it was -28.5% (active); in assay [18] it was -28.4% (active). Also, the growth in assay [20] was 47.8%.

Turning to `CCN(CC)c1ccc(CNc2cc(C)nc3ccc(OC)cc23)cc1`, the growth is 79.2% in assay [1]; 25.7% in [19]; 3.78% (active) in [3]; 71.1% in assay [4]; 78.1% in assay [5]; 21.6% in assay [6]. The growth in assay [7] is 17%; in assay [8] it was 23.3%; in [9], 4.46% (active); in assay [10], -22.2% (active); in assay [11], -33.7% (active); in assay [12], 81.4%. Further, the growth in assay [13] was 96.3%; in [14] it was 71.9%; in assay [15] it was 84.7%; in assay [20] it was 33.9%.
